The source of these data is PubChem BioAssay (NCI).

Molecules are shown by their SMILES. “And” between values parts separate entries of the source, which are not always exact repeats. Equal values may be shown once. Compounds without any hit were thinned out: in the full panel of roughly 83,000, 20% have a hit.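 Values shown are percent growth following 48 h exposure of cells in 96-well plates to a single concentration of compound; below 10 was considered active.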 Values without a mark were called inactive. The source made the active and inactive calls.

What all share (assay): NCI-60 one-dose screen, 48 h (100 = growth as untreated, 0 = no growth, -100 = all killed)
What all share (settings): 10 µM unless noted

Assay [1] has as its system NCI-H23 lung.
In assay [2] the test system is NCI-H226 lung.
Assay [3] relates to NCI-H322M lung.
Assay [4] concerns HOP-62 NSCLC.
In assay [5] the test system is NCI-H460 lung.
Assay [6] has as its system HOP-92 NSCLC.
For assay [7], the system named is NCI-H522 lung.
In assay [8] the test system is A549/ATCC NSCLC.
For assay [9], the system named is 786-0 renal.
The test system of assay [10] is COLO 205 colon.

In the case of `N/C(=N\c1nc2ccccc2s1)NC(=O)Nc1ccccc1F`, the growth in [1] is 19.9%; in [2] it was 46.2%; in assay [3], 54.5%; in [4] it was 0.224% (active); in assay [5], 30.2%; in assay [6], 19.3%. Besides, the growth in assay [7] is -45.5% (active); in [8] it was 47.5%; in assay [9], 17.7%; in assay [10], -33% (active).
With `COc1ccc(/C=C/c2nc3ccccc3c(=O)n2CC(=O)Nc2ccccc2)cc1`, the growth is 42.6% in assay [1]; -26.4% (active) in [2]; 46.8% in assay [3]; 2.16% (active) in assay [4]; 37% in assay [5]; -0.34% (active) in assay [6]. In addition, the growth in assay [7] is 89.2%; in assay [8] it was 27.5%; in [9] it was -42.6% (active); in assay [10], 71%.
`O=CNc1cccc(-n2cnc3cc(-c4ccc(O)cc4)ccc32)c1`: the growth in [1] was 34.6%; in assay [2], -0.208% (active); in assay [3], 68.1%; in [4], 42.6%; in [5] it was 16.7%; in [6], 71.7%. For the same compound, the growth in assay [7] is -6.53% (active); in assay [8], 42.9%; in assay [9], 39.1%; in assay [10] it was 39%.
As for `CN(C)CCOc1ccc(C(=O)C2[C@H](c3ccc(Cl)cc3)[C@@H](c3ccccc3)NC23C(=O)Nc2ccc(Cl)cc23)cc1` (stereo not given in full), the growth in assay [1] was -93.2% (active); in assay [2], -82.3% (active); in assay [3] it was -91.1% (active); in [4], -82.6% (active); in assay [5], -87.4% (active); in [6], -89.9% (active). In addition, the growth is -91.7% (active) in assay [7], -77.9% (active) in assay [8], -94% (active) in assay [9] and -76.9% (active) in assay [10].
As to `Clc1ccc(-c2nc3ccc(-c4nnc(SCc5ccccc5)o4)cc3[nH]2)cc1`, the growth in [1] is 18.3%; in [2], 40.3%; in assay [3], 27.6%; in [4], 9.18% (active); in assay [5] it was 41.4%; in assay [6] it was 48%. Besides, the growth is 10.3% in assay [7], 34.9% in [8], 24.6% in [9] and 55.3% in assay [10].
With `COc1cc(C=O)ccc1Oc1nc(Nc2ccc(F)cc2)nc(N(C)C)n1`, the growth in [1] is 59.8% and 65.8%; in assay [2], 75.4% and 81.6%; in [3], 96.5% and 78.9%; in assay [4] it was 90% and 85.7%; in assay [5] it was 80.2% and 52.3%; in assay [6], 87.3% and 65.7%. In addition, the growth in [7] was 88.6% and 82.1%; in assay [8] it was 95.1% and 91%; in assay [9], 78.4% and 52%; in assay [10] it was 110% and 103%.
Consider `N#CC1=C(c2ccco2)Nc2c(c(-c3ccccc3)nn2-c2ccccc2)C12C(=O)Nc1ccc(Br)cc12` (stereo not given), for which the growth in [1] was 70.6%; in [2], 67.2%; in assay [3] it was 86.9%; in [4] it was 10.5%; in [5], 1.16% (active); in assay [6], 52.4%. The growth in [7] was 31.8%; in assay [8], 1.5% (active); in assay [9], 43.4%; in assay [10] it was 86.9%.
For `CN1C(=O)C2(C(C#N)=C(c3ccc(Cl)cc3)Nc3c2c(-c2ccccc2)nn3-c2ccccc2)c2ccccc21` (stereo not given), the growth was 80% in assay [1]; 69.3% in assay [2]; 87.5% in assay [3]; 44.5% in [4]; 92.4% in assay [5]; 75.1% in assay [6]. Further, the growth was 85.8% in assay [7], 89.7% in assay [8], 97.2% in assay [9] and 85.9% in assay [10].
For the compound `O=C1/C(=C/c2cnc(-c3ccccc3)s2)SC(=S)N1Cc1ccc2c(c1)OCO2`, the growth in assay [1] is 47.1%; in assay [2], 75.6%; in assay [3], 92.2%; in assay [4] it was 12.2%; in [5], 97.2%; in [6], 48.6%. Further, the growth in [7] was 47.5%; in assay [8] it was 101%; in assay [9], 31.2%; in assay [10] it was 125%.
For the compound `Nc1nnc(CS(=O)(=O)c2ccccc2)s1`, the growth in assay [1] is 107%; in [2] it was 121%; in [3], 94.6%; in [4] it was 102%; in [5] it was 114%; in [6] it was 86.5%. Moreover, the growth in [7] is 80.8%; in [8] it was 102%; in [9], 108%; in assay [10], 117%.
`Cc1ccc2nc(COc3ccc(C(=O)NNC(=O)Nc4ccc(Cl)c(C(F)(F)F)c4)cc3)[nH]c2c1`: the growth is 25.9% in assay [1]; 54.2% in [2]; 22.3% in [3]; 6.46% (active) in [4]; 32.8% in assay [5]; -22.6% (active) in [6]. The growth was 41% in assay [7], 17.1% in assay [8], 50.1% in [9] and 84.1% in assay [10].
Regarding `N#Cc1cc(-c2ccnc(Nc3ccc(N4CCN(C5COC5)CC4)cc3)n2)ccc1N1CCCC1`, the growth in assay [1] was 82.9%; in assay [2] it was 71%; in assay [3], 63.9%; in [4], 64.3%; in [5], 49.9%; in [6] it was 52.5%. Moreover, the growth in assay [7] was 65.6%; in assay [8], 67.3%; in assay [9], 16.9%; in assay [10], 86.1%.
